Pol eta inh-1: qHTS for Inhibitors of Polymerase Eta; AID 588591, 2011; Potency, µM (doses to about 114 µM), for inactives: at the top dose activity change, negative = inhibition, usual class: inhibitors; hit rate 1.2% among 390,000; recombinant Pol eta, fluorescent DNA replication assay; DNA polymerase eta (Homo sapiens), Q9Y253; also: potency is read from the fitted curve at half-maximal effect; % is scaled to controls: 0 for no effect and ±100 for the full control effect
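Fluorescent replication assay: 50 nM final substrate added after a 15 min room-temperature compound preincubation with 10 nM enzyme. Signal taken at 0 min and again at 10 min.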
Pol kappa inh-1: qHTS for Inhibitors of Polymerase Kappa | DNA polymerase kappa (Homo sapiens), Q9UBT6 | purified Pol kappa, fluorescent DNA synthesis assay, 10 min | Potency, µM (series often up to 107 µM), for the others: top-dose activity, negative = inhibition, actives largely listed as inhibitors | hit rate 0.53% among 400,000 | AID 588579, 2011; also: potency is read from the fitted curve at half-maximal effect; % is scaled to controls: 0 for no effect and ±100 for the full control effect
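Here, compound and 10 nM enzyme are combined for 15 min at room temperature; adding 50 nM substrate (final) starts DNA synthesis, tracked by fluorescence at 0 and 10 min against buffer-only wells.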
POLI inh: qHTS for Inhibitors of Polymerase Iota. DNA polymerase iota (Homo sapiens), Q9UNA4. Potency, µM (highest dose often 115 µM), for inactives: at the highest dose activity, negative = inhibition, actives largely listed as inhibitors. hit rate 1% among 390,000. Pol iota fluorescent replication assay, 10 min. AID 588590, 2011; also: potency is read from the fitted curve at half-maximal effect
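Pol iota at 10 nM preincubated 15 min with compounds at room temperature; reaction started with fluorescent substrate, 50 nM final. Fluorescence read kinetically at 0 and 10 min; buffer-only wells as negative control.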
POLB inh: qHTS Assay for Inhibitors of DNA Polymerase Beta | Pol beta primer extension/strand displacement, fluorescence kinetic | Potency, µM (highest dose often 114 µM), for inactives: at the highest dose activity change, negative = inhibition, usual class: inhibitors | hit rate 1.3% among 340,000 | AID 485314, 2010; also: potency is read from the fitted curve at half-maximal effect; % is scaled to controls: 0 for no effect and ±100 for the full control effect
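Enzyme-only controls used 10 nM Pol beta; buffer lacking enzyme served as negative control. Compound preincubated 15 min, then 50 nM substrate added; 0 and 10 min reads at room temperature.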
WRN helicase inh: qHTS for Inhibitors of WRN Helicase; Bifunctional 3'-5' exonuclease/ATP-dependent helicase WRN (Homo sapiens), Q14191; WRN helicase unwinding, fluorescent forked duplex, kinetic; Potency, µM (doses to about 114 µM), inactives show at the top dose activity change, negative = inhibition, most hits filed as inhibitors; hit rate 0.46% among 360,000; also: potency is read from the fitted curve at half-maximal effect; % is scaled to controls: 0 for no effect and ±100 for the full control effect; nearly all actives have a fitted effect of over 55% in size
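WRN at 20 nM final was preincubated with compound for 15 min at room temperature; reaction started with 100 nM forked duplex oligonucleotide carrying fluorophore and quencher plus 2 mM ATP (final). Unwinding followed kinetically by red fluorescence (ex 525/em 598 nm).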
PI5P4Ka inh: qHTS for Inhibitors of phosphatidylinositol 5-phosphate 4-kinase (PI5P4K) | PI5P4Kalpha enzyme, ADP-Glo luminescence, 60 min; hits give low values | max response, % | hit rate 1.2% among 330,000; active = max response of -50% or lower; inconclusive = between -30% and -50%; inactive = -30% or higher; also: value at the top dose of about 77 µM; % is scaled to controls: 0 for no effect and ±100 for the full control effect
Target sequence (P48426 whole entry, looked up): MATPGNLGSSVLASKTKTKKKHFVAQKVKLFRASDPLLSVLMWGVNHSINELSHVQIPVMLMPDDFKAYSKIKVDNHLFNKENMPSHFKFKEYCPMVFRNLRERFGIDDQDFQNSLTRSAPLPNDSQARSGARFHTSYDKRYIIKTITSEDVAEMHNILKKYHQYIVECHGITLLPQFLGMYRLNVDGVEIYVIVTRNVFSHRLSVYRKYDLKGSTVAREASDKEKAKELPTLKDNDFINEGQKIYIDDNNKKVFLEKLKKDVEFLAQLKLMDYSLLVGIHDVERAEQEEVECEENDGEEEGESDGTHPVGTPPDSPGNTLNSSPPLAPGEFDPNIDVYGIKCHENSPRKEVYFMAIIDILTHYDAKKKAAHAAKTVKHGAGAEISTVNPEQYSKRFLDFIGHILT
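PI5P4Kalpha ADP-Glo assay; 5 microM ATP final; 60 min RT reaction; HEPES pH 7.4/EGTA/CHAPS, 5% DMSO; controls lacking substrate or enzyme; luminescent end-point.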
GALK confirm: Confirmation Assay for Inhibitors of Human Galactokinase (GALK). shares compounds with Pol eta inh-1. purified GALK, Kinase-Glo ATP depletion luminescence. Potency, µM (top dose mostly 115 µM), for inactives: at the highest dose activity, negative = inhibition, actives largely listed as inhibitors. hit rate 70% among 150. AID 2015, 2009
Target sequence (P51570 whole entry, looked up): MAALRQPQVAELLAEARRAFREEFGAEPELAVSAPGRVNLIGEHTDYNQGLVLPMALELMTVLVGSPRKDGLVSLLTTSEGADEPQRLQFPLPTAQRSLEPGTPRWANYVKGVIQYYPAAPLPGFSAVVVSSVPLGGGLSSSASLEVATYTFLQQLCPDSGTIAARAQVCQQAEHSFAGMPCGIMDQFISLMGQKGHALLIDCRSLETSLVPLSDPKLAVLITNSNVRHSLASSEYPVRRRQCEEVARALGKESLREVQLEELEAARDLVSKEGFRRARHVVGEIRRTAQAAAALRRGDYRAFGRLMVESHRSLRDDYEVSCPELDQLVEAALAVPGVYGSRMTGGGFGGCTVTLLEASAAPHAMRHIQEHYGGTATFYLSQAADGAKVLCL
GALK redox cs: Confirmatory Assay for Inhibitors of Human Galactokinase (GALK): Phenol-HRP redox assay counterscreen; shares compounds with Pol eta inh-1; Phenol red-HRP H2O2 redox cycling, absorbance 600 nm; Potency, µM (series often up to 115 µM), for the others: top-dose activity change, negative = H2O2 signal, hits mostly inhibitors; hit rate 40% among 150
HEK293 viability: Secondary Assay for Inhibitors of Human Galactokinase (GALK): HEK-293 Cell Viability Assay. shares compounds with Pol eta inh-1. HEK-293 viability, ATP luminescence (CellTiter-Glo), 24/48 h. Potency, µM (series often up to 46.1 µM), without a hit: at the highest dose activity change, negative = cytotoxicity, actives largely listed as inhibitors. hit rate 10% among 170; also: potency is read from the fitted curve at half-maximal effect; % is scaled to controls: 0 for no effect and ±100 for the full control effect
Pol kappa inh-2: qHTS for Inhibitors of Polymerase Kappa: Confirmatory Assay for Cherry-picked Compounds | AID 720501, 2013 | purified Pol-kappa, fluorescent strand-displacement substrate | hit rate 76% among 920 | shares compounds with Pol eta inh-1 | Potency, µM, most hits filed as inhibitors; also: potency is read from the fitted curve at half-maximal effect
Pol eta inh-2: qHTS for Inhibitors of Polymerase Eta: Confirmatory Assay for Cherry-picked Compounds; Pol eta primer extension, TAMRA/BHQ fluorescence, 10 min; shares compounds with Pol eta inh-1; hit rate 64% among 2,600; Potency, µM, hits mostly inhibitors; AID 720502, 2013; also: potency is read from the fitted curve at half-maximal effect
The depositor's hits bear a star; ? = inconclusive; . = not tested or not shown; ! = not active in a repeat; [ ] = another dose, or the depositor's remark. This is a sample that favours compounds with a hit; in the whole collection about 2.8% have one here. Unless noted, calls follow the shape of the dose curve; as a rule, active = well fitted curve in the direction sought with a large enough effect; inconclusive = small, poorly fitted or top-dose-only effect, or another doubt; inactive = no such curve, though single readings can be large; an effect the other way counts as inactive or inconclusive.

SMILES | Pol eta inh-1 | Pol kappa inh-1 | POLI inh | POLB inh | WRN helicase inh | PI5P4Ka inh | Pol eta inh-2 | others
Cn1c2ccccc2c2cc(/C=N/NC(=O)c3ccccc3F)ccc21 | -9% | -2% | ? | 16% | 6% | 4 | .
CCCCC(=O)Nc1ccc(C(=O)NNC(=O)CCc2ccccc2)cc1 | -11% | -17% | -7% | ? | -20% | . | .
NC1=CC(=O)C(=O)c2ccccc21 | ? | -10% | ? | . | -24% | -15 | .
CC1=CN2C(=N)/C(=C/c3ccc([N+](=O)[O-])o3)C(=O)N=C2S1 | 4µM* | 32µM* | 16µM* | 18µM* | 32µM* | -67* | 60*
CCc1ccc(NC(=O)c2ccc(Cn3nc(N4CCN(c5ccccc5)CC4)ccc3=O)o2)cc1 | 20µM* | -27% | ? | ? | . | . | ? | Pol kappa inh-2=?
C=CCn1c(=O)[nH]c2cc(C(=O)N3CCN(c4cc(C)ccc4C)CC3)ccc2c1=O | 5% | -5% | 6% | 7% | 6% | . | .
COc1ccc2c(c1)c(=O)oc1cc(OCC(=O)NC3CC3)ccc12 | ? | -37% | -51% | ? | -4% | -28 | .
O=C1CN(C(=O)COC(=O)CCc2ccccc2O)c2ccccc2N1 | -11% | -1% | 3% | . | ? | -14 | .
CC(=C\C(=O)O)/C(=C/c1ccco1)C(=O)O | ? | ? | ? | ? | 2%[11.6 µM] | -4 | .
COc1ccc(NC(=O)c2cnc3cc(C)ccn3c2=O)c(OC)c1 | -14% | 7% | 35% | 14% | . | . | .
COCCOC(=O)C1=C(C)NC(=O)NC1c1cccc2ccccc12 (stereo not drawn) | -13% | 8% | -9% | 39% | 7% | 7 | .
CCNC(=O)C1(C)CCN(C(=O)c2ccc(OC(F)F)cc2)C1 (stereo not drawn) | . | . | . | . | 2% | 3 | .
COc1ccccc1N1CCN(C(=O)C2CCN(S(=O)(=O)c3cnc[nH]3)CC2)CC1 | -11% | 4% | 41% | 15% | . | . | .
Cc1ccc2nc3sc(C(=O)NCc4ccco4)cc3cc2c1 | . | . | . | . | . | . | 76*
NC1=NC(=O)/C(=C/c2cn(CCC(=O)O)nc2-c2ccc(Cl)cc2)S1 | 14µM* | -16% | -17% | 30% | ? | ? | . | Pol kappa inh-2=17*
Cc1cc(C)cc(NC(=O)C2CCC(CNS(=O)(=O)c3ccc4c(c3)C(C)(C)C(=O)N4C)CC2)c1 (stereo not drawn) | -15% | -17% | 19% | 2% | . | . | .
O=C1C(Cl)=C(N2CCC(C(=O)O)CC2)C(=O)c2ccccc21 | 10µM* | -7% | ? | ? | -20% | ? | . | GALK confirm=30µM*;GALK redox cs=38µM*;HEK293 viability=-7%
O=C(O)c1ccc(Cn2nnc3sc4c(c3c2=O)CCCC4)cc1 | 20µM* | ? | ? | 12% | -3%[11.6 µM] | -12 | ?
C/C(=N\Nc1cccc(C(=O)O)c1)c1ccc(Cl)s1 | 20µM* | 71µM* | 35µM* | 32µM* | -18% | 3 | 27*
CCCN1CCCc2cc(CN(CCCN3CCOCC3)C(=O)Nc3ccc(Cl)c(Cl)c3)ccc21 | -17% | -5%[60.1 µM] | 10% | -13% | . | . | .
O=C(O)C/C(=C\c1ccc(N2CCOCC2)c([N+](=O)[O-])c1)c1nc2ccccc2s1 | 32µM* | ? | -23% | ? | ? | -54* | . | Pol kappa inh-2=?
O=C(/C=C/c1ccco1)c1cccc([N+](=O)[O-])c1 | 20µM* | ? | 50µM* | . | ? | -73* | ?
COc1ccc(-c2c(C(F)(F)F)[nH]n3c(=O)cc(-c4ccccc4)nc23)cc1 | 89µM* | -4% | -12% | 12% | -8% | -5 | ?
CC(C)Oc1cccc(NC(=O)C2(C)CCN2C(C)C)c1 (stereo not drawn) | . | . | . | . | 10%[57.1 µM] | 3 | .
O=S1(=O)NC(=NCC(c2ccco2)N2CCCCC2)c2ccccc21 (stereo not drawn) | 2% | -4% | -17% | 23% | -5% | 0 | .
SMILES | Pol eta inh-1 | Pol kappa inh-1 | POLI inh | POLB inh | WRN helicase inh | PI5P4Ka inh | Pol eta inh-2 | others
CCc1ccc(NS(=O)(=O)c2ccc3[nH]cc(C(=O)N(C)Cc4ccco4)c(=O)c3c2)cc1 | 89µM* | -24% | ? | 45µM*! | -19%[57.1 µM] | . | ?
O=[N+]([O-])c1ccc(Cl)c2c1C1C=CCC1C(c1ccccn1)N2 (stereo not drawn) | 50µM* | ? | ? | 35µM* | ? | -16 | ?
Cc1nn(CCc2nn[nH]n2)c2nc(-c3ccc(C4CCCCC4)cc3)cc(C(F)(F)F)c12 | 45µM* | -35% | 29% | ? | ? | 28 | ?
C#CCOCCOCCOCCNc1nc(N2CCN(C(=O)Cn3cc(CCCCN)nn3)CC2)nc(N2CCN(C(=O)Cn3cc(CC(C)O)nn3)CC2)n1 (stereo not drawn) | 6% | 5% | 22% | -23% | -1% | 2 | .
Cc1ccc(CNC(=O)CN2c3cccc4cccc(c34)S2(=O)=O)cc1 | -18% | 6% | 63% | . | 1% | -21 | .
Cc1ccc(NC(=O)Cn2ccn(-c3ccc(F)c(F)c3)c(=O)c2=O)cc1C | 9% | -22% | -3% | -15% | . | . | .
COc1ccc(/C(O)=C2/C(=O)C(=O)N(c3ccccn3)C2c2cccc(Cl)c2)cc1 (stereo not drawn) | -3% | -25% | ? | 6% | -10% | 4 | .
